Hit rate of the full screen: of about 39,000 compounds, about 3,300 (8.5%) were called active. The sample as a whole holds a higher share of actives than the screen did.

The subject of the assay is HepG2. Kind of assay: cytotoxicity call (relative viability < 0.9). The note with it: 10 µM.
Turning to `COc1ccc(C(=O)Nc2ccc3c(c2)C(=O)N(C)[C@@H]2CC[C@H](CC(=O)NCC4CC4)O[C@@H]2CO3)cc1`, the cytotoxicity call is “active”.

Consider `COc1ccc(S(=O)(=O)Nc2ccc3c(c2)C(=O)N([C@@H](C)CO)C[C@@H](C)[C@@H](CN(C)C(=O)CCC(F)(F)F)OCCCC[C@@H](C)O3)cc1`, for which the cytotoxicity call is “inactive”. As for `Cc1noc(C)c1S(=O)(=O)N(C)C[C@H]1Oc2ccc(NC(=O)Cc3cn(C)c4ccccc34)cc2CC(=O)N([C@@H](C)CO)C[C@H]1C`, the entry is “inactive”. For `NCCn1nc([C@H]2CCN(C(=O)c3csc4c3CCCC4)C2)c2nccnc21` the value was “inactive”; for `CC(C)(C)NCC(O)COc1nsnc1N1CCOCC1.O=C(O)C=CC(=O)O` (stereo not given), “inactive”; for `O=C1OCC=C[C@H]2O[C@@]34C=CCN(c5ccc6ccccc6c5)C(=O)[C@H]3N(CCCCCO)C(=O)[C@@H]4[C@@H]12`, “inactive”.

As for `C[C@H](CO)N1C[C@H](C)[C@@H](CN(C)Cc2ccc3c(c2)OCO3)OCCCC[C@H](C)Oc2ccc(NC(=O)Nc3ccc(F)cc3)cc2C1=O`, the cytotoxicity call was “active”.

Consider `C[C@@H]1CN([C@H](C)CO)C(=O)Cc2cc(NC(=O)c3ccncc3)ccc2O[C@@H]1CN(C)Cc1ccc(-c2ccccc2)cc1`, for which the cytotoxicity call was “active”. For `O=C(N[C@@H](c1ccccc1)c1ccc2ccccc2n1)C1CCN(Cc2ccc(Cl)c(Cl)c2)CC1` the value was “inactive”. In the case of `C=CC[C@H](Nc1ccccc1C)c1ccc(Cl)cc1`, the cytotoxicity call is “inactive”. Consider `COc1ccc(-c2cc(=O)c3c(O)c(OC)c(OC)c(OC)c3o2)cc1`, for which the cytotoxicity call is “active”.

For `COc1ccccc1CNC(=O)C[C@H]1C[C@H]2c3cc(NC(=O)C4CCOCC4)ccc3O[C@H]2[C@H](CO)O1`, the cytotoxicity call was “inactive”. For the compound `CO[C@H]1CN(C)C(=O)c2ccc(NS(C)(=O)=O)cc2OC[C@@H](C)N(C(=O)CN(C)C)C[C@@H]1C`, the cytotoxicity call is “inactive”.

Turning to `C[C@H](CO)N1C[C@H](C)[C@@H](CN(C)Cc2ccc(-c3ccccc3)cc2)Oc2ccc(NC(=O)Nc3ccc(F)cc3)cc2CC1=O`, the cytotoxicity call was “active”.

As to `C[C@H](CO)N1C[C@H](C)[C@H](CN(C)Cc2ccc(C(F)(F)F)cc2)OCCCC[C@H](C)Oc2ccc(NS(=O)(=O)c3cccs3)cc2C1=O`, the cytotoxicity call was “active”.

Consider `C[C@H](CO)N1C[C@H](C)[C@@H](CN(C)C(=O)Cc2ccncc2)Oc2cc(-c3cncnc3)ccc2S1(=O)=O`, for which the cytotoxicity call was “inactive”. In the case of `O=S(=O)(c1cccc2cnccc12)N1CCCNCC1`, the cytotoxicity call is “active”. For `O=C(C[C@H]1CC[C@H]2[C@@H](COC[C@@H](O)CN2S(=O)(=O)c2ccc(Cl)cc2)O1)N[C@@H]1CCN(Cc2ccccc2)C1` the value was “active”. Take `COc1cc(C(=O)NCc2ccc(OCCN(C)C)cc2)cc(OC)c1OC.Cl`: the cytotoxicity call was “inactive”. For `O=C(Nc1ccc(-c2nc3ccc(NC(=O)c4ccccc4[N+](=O)[O-])cc3[nH]2)cc1)c1ccccc1[N+](=O)[O-]` the value was “active”; for `Cc1cc(C2(c3cc(C)c(N)c(C)c3)CCCCC2)cc(C)c1N`, “active”. Regarding `C[C@H](O)C#Cc1ccc2c(c1)O[C@@H](CN(C)C(=O)C1CCCCC1)[C@H](C)CN([C@@H](C)CO)S2(=O)=O`, the cytotoxicity call is “inactive”. On to `COCC#Cc1cnc2c(c1)C(=O)N([C@H](C)CO)C[C@H](C)[C@@H](CN(C)S(=O)(=O)c1cccc(OC)c1)O2`, for which the cytotoxicity call is “inactive”. Regarding `C[C@H]1CN([C@@H](C)CO)C(=O)c2cc(NC(=O)Nc3ccc(F)cc3)ccc2O[C@@H]1CN(C)CC1CCCCC1`, the cytotoxicity call was “active”. As for `C[C@H]1CN([C@@H](C)CO)C(=O)c2cc(NC(=O)Nc3ccc4c(c3)OCO4)ccc2O[C@@H]1CN(C)Cc1ccc(-c2ccccc2)cc1`, the entry is “active”; as for `O=C(Cc1ccncc1)NCC[C@@H]1CC[C@H](NC(=O)C2CCOCC2)[C@H](CO)O1`, “inactive”.

In the case of `CN1CCCC1CCOC(C)(c1ccccc1)c1ccc(Cl)cc1.O=C(O)C=CC(=O)O` (stereo not given), the cytotoxicity call is “active”. As to `C[C@@H]1CN([C@@H](C)CO)C(=O)c2cccc(NC(=O)Nc3cccc4ccccc34)c2O[C@@H]1CN(C)Cc1ccc(C(=O)Nc2ccccc2N)cc1`, the cytotoxicity call is “inactive”. As for `C[C@H]1CN([C@@H](C)CO)C(=O)c2cccc(NS(=O)(=O)c3ccc(F)cc3)c2O[C@H]1CN(C)Cc1ccc(-c2ccccc2)cc1`, the entry is “inactive”; as for `COc1ccc([Si](C)(C)[C@@H]2[C@@H](CCO)O[C@]3(C(=O)N(Cc4cccc(N5C(=O)COc6ccccc65)c4)c4ccccc43)[C@H]2C)cc1`, “active”; as for `C[C@@H]1CN([C@H](C)CO[Si](C)(C)C(C)(C)C)C(=O)c2cc(NC(=O)Nc3ccccc3)ccc2O[C@@H](C)CCCCO[C@H]1CN(C)S(=O)(=O)c1ccc(F)cc1`, “inactive”. `C[C@@H]1CCCCO[C@@H](CN(C)CC2CC2)[C@@H](C)CN([C@H](C)CO)C(=O)c2cc(NC(=O)CCC(F)(F)F)ccc2O1`: the cytotoxicity call is “inactive”. Turning to `C[C@@H]1CCCCO[C@H](CN(C)CC2CCCCC2)[C@H](C)CN([C@@H](C)CO)C(=O)c2cc(NC(=O)NC3CCCCC3)ccc2O1`, the cytotoxicity call was “inactive”. As to `C[C@@H]1CCCCO[C@H](CN(C)S(=O)(=O)c2cccs2)[C@@H](C)CN([C@@H](C)CO)C(=O)c2cc(NC(=O)c3ccccc3)ccc2O1`, the cytotoxicity call is “inactive”. Turning to `Cc1noc(C)c1S(=O)(=O)Nc1ccc2c(c1)C(=O)N([C@@H](C)CO)C[C@H](C)[C@@H](CN(C)Cc1ccc(C(=O)Nc3ccccc3N)cc1)OCCCC[C@@H](C)O2`, the cytotoxicity call is “inactive”.

For `Cc1ccc(S(=O)(=O)Nc2ccc3c(c2)C(=O)N([C@@H](C)CO)C[C@H](C)[C@H](CN(C)CC2CCCCC2)OCCCC[C@H](C)O3)cc1`, the cytotoxicity call was “inactive”. As for `C[C@@H]1CCCCO[C@H](CN(C)S(=O)(=O)c2ccc(Cl)cc2)[C@@H](C)CN([C@H](C)CO)C(=O)c2cc(NC(=O)CCC(F)(F)F)ccc2O1`, the entry is “inactive”; as for `Cc1ccc(N2C(=O)C(=O)NC2=S)cc1`, “inactive”. For `C[C@@H]1CN([C@@H](C)CO)C(=O)c2cc(NS(=O)(=O)c3cccs3)ccc2O[C@@H]1CN(C)S(=O)(=O)c1cccs1` the value was “inactive”. For `COc1cccc(S(=O)(=O)N2C[C@H](O)COC[C@@H]3O[C@H](CC(=O)NCCCN4CCOCC4)CC[C@H]32)c1`, the cytotoxicity call was “inactive”. In the case of `NCC(=O)NC1CCCCC1`, the cytotoxicity call is “inactive”.

Regarding `C[C@H](CO)N1C[C@H](C)[C@H](CN(C)C(=O)c2ccccn2)Oc2cc(C#Cc3ccccc3)ccc2S1(=O)=O`, the cytotoxicity call is “inactive”. Turning to `O=C(O)c1ccccn1`, the cytotoxicity call was “inactive”.

For the compound `COc1ccc(CN2C[C@@H](C)[C@@H](OC)CN(C)C(=O)c3cc(NC(=O)c4nc5ccccc5s4)ccc3OC[C@@H]2C)cc1`, the cytotoxicity call was “inactive”. For the compound `C[C@@H]1CCCCO[C@@H](CN(C)Cc2ccc(Cl)c(Cl)c2)[C@@H](C)CN([C@@H](C)CO)C(=O)c2cc(NS(C)(=O)=O)ccc2O1`, the cytotoxicity call was “inactive”. For `C[C@@H]1CN([C@@H](C)CO)S(=O)(=O)c2ccc(C#CCN(C)C)cc2O[C@@H]1CN(C)Cc1ccc(F)cc1` the value was “inactive”; for `Cc1ccc(S(=O)(=O)Nc2ccc3c(c2)C(=O)N([C@H](C)CO)C[C@H](C)[C@@H](CN(C)C(=O)Nc2ccc4c(c2)OCO4)OCCCC[C@H](C)O3)cc1`, “inactive”; for `O=C(C[C@H]1CC[C@H]2[C@@H](COC[C@H](O)CN2S(=O)(=O)c2ccc(Cl)cc2)O1)N[C@H]1CCN(Cc2ccccc2)C1`, “inactive”.

`COc1ccc2cc3[n+](cc2c1OC)CCc1cc2c(cc1-3)OCO2.[Cl-]`: the cytotoxicity call is “active”. For the compound `Clc1ccc2c(c1)CCc1cccnc1C2=C1CCNCC1`, the cytotoxicity call was “active”. For the compound `CC(C)NC(=O)N(C)C[C@@H]1OCCCC[C@@H](C)Oc2ccc(NC(=O)C3CCCCC3)cc2C(=O)N([C@H](C)CO)C[C@H]1C`, the cytotoxicity call is “inactive”. As for `C[C@@H]1CN([C@H](C)CO)C(=O)c2cc(-c3ccc(F)cc3)cnc2O[C@@H]1CN(C)C(=O)Cc1ccccn1`, the entry is “inactive”; as for `Cc1noc(C)c1NC(=O)N(C)C[C@H]1OCCCC[C@@H](C)Oc2ccc(NS(=O)(=O)c3cccs3)cc2C(=O)N([C@@H](C)CO)C[C@@H]1C`, “inactive”; as for `COC(=O)CCc1c(c/2[nH]c1/C=C/1\N=C(/C=C/3\N=C(/C=C/4\N/C(=C2)[C@]2(C)[C@H](C(=O)OC)C(=CC=C42)C(=O)OC)C(=C3C=C)C)C(=C1CCC(=O)O)C)C`, “active”.

In the case of `C[C@H]1CN([C@@H](C)CO)C(=O)CCCn2nncc2CO[C@H]1CN(C)S(=O)(=O)c1ccc(Cl)cc1`, the cytotoxicity call was “active”. For `C[C@@H]1CCCCO[C@@H](CN(C)Cc2ccc(C(F)(F)F)cc2)[C@@H](C)CN([C@H](C)CO)C(=O)c2cc(NS(=O)(=O)c3ccc(Cl)cc3)ccc2O1` the value was “active”. As to `CN(C)C1CCN(C(=O)c2cnc(-c3noc4cc(-c5cccc(C(F)(F)F)c5)ccc34)s2)CC1`, the cytotoxicity call is “active”. `C[C@@H]1CCCCO[C@H](CN(C)C(=O)Nc2ccc(F)cc2)[C@H](C)CN([C@@H](C)CO)C(=O)c2cc(NC(=O)c3ccncc3)ccc2O1`: the cytotoxicity call was “inactive”. Take `C[C@@H]1CCCCO[C@H](CN(C)C(=O)Nc2ccc(C(F)(F)F)cc2)[C@H](C)CN([C@@H](C)CO)C(=O)c2cc(NC(=O)CCC(F)(F)F)ccc2O1`: the cytotoxicity call is “active”.

`C[C@@H]1CN([C@@H](C)CO)C(=O)c2cccc(NC(=O)c3ccc(-c4nccs4)cc3)c2O[C@@H]1CN(C)Cc1ccc(Oc2ccccc2)cc1`: the cytotoxicity call was “inactive”. As for `C[C@@H]1CN([C@H](C)CO)C(=O)Cc2cc(NS(=O)(=O)c3cn(C)cn3)ccc2O[C@H]1CN(C)C`, the entry is “inactive”; as for `Cc1noc(C)c1NC(=O)Nc1ccc2c(c1)C(=O)N([C@@H](C)CO)C[C@@H](C)[C@H](CN(C)S(C)(=O)=O)O2`, “inactive”; as for `CC(C)(C)Nc1nc(=O)[nH]c(=O)[nH]1`, “inactive”.

Regarding `COc1ccc(NC(=O)N(C)C[C@@H]2OCCCC[C@@H](C)Oc3ccc(NC(=O)CCC(F)(F)F)cc3C(=O)N([C@@H](C)CO)C[C@H]2C)cc1`, the cytotoxicity call was “inactive”. In the case of `C[C@@H]1CCCCO[C@H](CN(C)C(=O)NC2CCCCC2)[C@H](C)CN([C@H](C)CO)C(=O)c2cc(NC(=O)Nc3ccc(F)cc3)ccc2O1`, the cytotoxicity call is “active”.

These data come from the antibiotic and cytotoxicity screens of Wong et al. (2023).
